From PubChem BioAssay (NCI)
About 79,000 compounds went through this panel and 15% of them were active in at least one assay; those are over-represented in the sample as a whole. Active and inactive are the calls of the source. Rule as the data show it: active = growth inhibition above about 70%; inactive = the rest.

What was measured:
[1] = NCI Yeast Anticancer Drug Screen. Data for the rad52 strain (AID 147);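 also: 0% = growth of vehicle-treated control cultures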; details: S. cerevisiae rad52 mutant growth inhibition, hits give high values
Method in brief: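 Vehicle-treated cultures served as the reference for growth inhibition of compound-exposed yeast bearing a DNA repair mutation.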

[2] = NCI Yeast Anticancer Drug Screen. Data for the wt1 strain (AID 149);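 also: 0% = growth of vehicle-treated wt1 cultures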; details: S. cerevisiae wt1 strain (SPY 50644) growth inhibition, hits give high values
Method in brief: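 Vehicle-normalised growth inhibition; strain wt1; compound exposure.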

[3] = NCI Yeast Anticancer Drug Screen. Data for the rad50EPP+ strain (AID 151);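 also: 0% = growth of vehicle-treated control cultures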; details: S. cerevisiae rad50 mutant strain, hits give high values
Method in brief: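 In this screen, rad50EPP+ yeast were exposed to compounds. Growth inhibition was scored against vehicle-treated controls.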

[4] = NCI Yeast Anticancer Drug Screen. Data for the mgt1 strain (AID 153); details: S. cerevisiae mgt1 mutant growth inhibition, hits give high values
Method in brief: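 mgt1 strain exposed; growth vs vehicle control recorded as inhibition.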

[5] = NCI Yeast Anticancer Drug Screen. Data for the rad50 strain (AID 155);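 also: 0% = growth of vehicle-only cultures of the same strain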; details: S. cerevisiae rad50 strain growth inhibition, hits give high values
Method in brief: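 A DNA repair-deficient yeast mutant serves as the test organism; compound-induced growth inhibition is calculated against vehicle-treated cells.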

[6] = NCI Yeast Anticancer Drug Screen. Data for the mec2-1 strain (AID 157); details: S. cerevisiae mec2-1 strain, hits give high values
Method in brief: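 Vehicle-treated cultures served as reference for growth inhibition of compound-exposed mec2-1 yeast.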

[7] = NCI Yeast Anticancer Drug Screen. Data for the sgs1 mgt1 strain (AID 161);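 also: 0% = growth of cultures given vehicle only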; details: S. cerevisiae sgs1 mgt1 strain, hits give high values
Method in brief: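 Genetically altered yeast, compound exposure, growth inhibition relative to vehicle.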

[8] = NCI Yeast Anticancer Drug Screen. Data for the CLN2oe strain (AID 163);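 also: 0% = growth of vehicle-only control cultures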; details: S. cerevisiae CLN2oe strain, hits give high values
Method in brief: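 Inhibition relative to vehicle-treated yeast is reported. Cells: strain with genetic alteration in cell-cycle control, grown with compound.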

[9] = NCI Yeast Anticancer Drug Screen. Data for the cln2 rad14 strain (AID 165);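 also: 0% = growth equal to vehicle treated cultures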; details: S. cerevisiae cln2 rad14 strain, hits give high values
Method in brief: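 Each compound was tested on cln2 rad14 yeast. Inhibition of growth was calculated against vehicle-exposed controls.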

[10] = NCI Yeast Anticancer Drug Screen. Data for the bub3 strain (AID 167); details: S. cerevisiae bub3 mutant strain, hits give high values
Method in brief: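 Inhibition values come from growth of compound-treated mutant yeast normalised to vehicle-treated controls.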

[11] = NCI Yeast Anticancer Drug Screen. Data for the wt2 strain (AID 169);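 also: 0% = growth of vehicle-treated yeast cultures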; details: S. cerevisiae wt2 strain growth inhibition, hits give high values
Method in brief: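 Inhibition of yeast growth was determined after compound treatment, normalised to controls receiving only vehicle.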

[12] = NCI Yeast Anticancer Drug Screen. Data for the mlh1 strain (AID 171);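 also: 0% = growth of vehicle-treated control cultures of the same strain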; details: S. cerevisiae mlh1 strain growth inhibition, hits give high values
Method in brief: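 Vehicle-normalised growth inhibition of a repair- or checkpoint-altered yeast strain following compound treatment.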

[13] = NCI Yeast Anticancer Drug Screen. Data for the sgs1 strain (AID 173);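 also: 0% = growth of vehicle-only control cultures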; details: S. cerevisiae sgs1 mutant, hits give high values
Method in brief: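 Screen format: yeast with repair or checkpoint alterations, compound exposure, growth read relative to vehicle.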

[14] = NCI Yeast Anticancer Drug Screen. Data for the mlh1 rad18 strain (AID 175); details: S. cerevisiae mlh1 rad18 strain growth inhibition, hits give high values
Method in brief: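 Vehicle-treated cultures served as the reference for growth inhibition in a yeast strain carrying DNA damage repair alterations exposed to each compound.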

[15] = NCI Yeast Anticancer Drug Screen. Data for the rad18 strain (AID 177); details: S. cerevisiae rad18 mutant growth inhibition, hits give high values
Method in brief: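 Test articles were incubated with altered yeast defective in DNA damage repair. Results are given as inhibition of growth versus vehicle.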

[16] = at 5.0 µM (retest, dose inferred, filed as 0.5)
[17] = at 50.0 µM (retest, dose inferred, filed as 5.0)

Measured: growth inhibition

CNC(=O)OCc1c(COC(=O)NC)c(-c2ccc(-c3ccccc3)cc2)n(C)c1C
inactive: [1]; at 1.2 µM -36% | [1]; at 3.7 µM -41% | [1]; at 11.0 µM -27% | [1]; at 33.0 µM 26% | [1]; at 100.0 µM 68% | [2]; at 1.2 µM -7% | [2]; at 3.7 µM -16% | [2]; at 11.0 µM -12% | [2]; at 33.0 µM 10% | [2]; at 100.0 µM 23% | [3]; at 1.2 µM -33% | [3]; at 3.7 µM -31% | [3]; at 11.0 µM -28% | [3]; at 33.0 µM -14% | [3]; at 100.0 µM -1% | [4]; at 1.2 µM -11% | [4]; at 3.7 µM -5% | [4]; at 11.0 µM -6% | [4]; at 33.0 µM 2% | [4]; at 100.0 µM 10% | [5]; at 1.2 µM -46% | [5]; at 3.7 µM -15% | [5]; [16] 25% | [5]; at 11.0 µM -26% | [5]; at 33.0 µM 16% | [5]; at 50.0 µM 64% | [6]; at 1.2 µM -17% | [6]; at 3.7 µM -18% | [6]; [16] 16% | [6]; at 11.0 µM 3% | [6]; at 33.0 µM -8% | [6]; [17] 46% | [6]; at 50.0 µM 13.4% | [6]; at 100.0 µM 1% | [7]; [16] -5% | [7]; [17] 25% | [7]; at 50.0 µM -2.7% | [8]; at 1.2 µM -29% | [8]; at 3.7 µM -2% | [8]; at 11.0 µM -20% | [8]; at 33.0 µM -5% | [8]; at 100.0 µM -9% | [9]; [16] 24% | [9]; [17] 56% | [9]; at 50.0 µM -6.8% | [10]; at 1.2 µM -10% | [10]; at 3.7 µM -15% | [10]; [16] -8% | [10]; at 11.0 µM -15% | [10]; at 33.0 µM 0% | [10]; [17] 23% | [10]; at 50.0 µM -13.5% | [10]; at 100.0 µM -1% | [11]; at 1.2 µM -30% | [11]; at 3.7 µM -29% | [11]; at 11.0 µM -15% | [11]; at 33.0 µM -27% | [11]; at 100.0 µM 23% | [12]; at 1.2 µM -1% | [12]; at 3.7 µM 10% | [12]; at 11.0 µM -11% | [12]; at 33.0 µM 11% | [12]; at 100.0 µM -1% | [13]; at 1.2 µM -26% | [13]; at 3.7 µM -25% | [13]; at 11.0 µM -32% | [13]; at 33.0 µM -26% | [13]; at 100.0 µM 59% | [14]; [16] 24% | [14]; at 50.0 µM 58.8% | [15]; at 1.2 µM -25% | [15]; at 3.7 µM -42% | [15]; at 11.0 µM -61% | [15]; at 33.0 µM -42% | [15]; at 100.0 µM 52%
active: [5]; [17] 85% | [5]; at 100.0 µM 70% | [14]; [17] 75%
